Experimental data published in PubChem BioAssay (NCATS).
Inconclusive results are not listed. Unmarked numbers belong to inactive results. The call rests on the fitted dose curve.

Assay: Cell Viability - HepG2 (AID 433);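 further: cells exposed to compound for 40 hours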
Conditions: qHTS
Method in brief: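 Cytotoxicity read as ATP loss (CellTiter-Glo luminescence) after 40 hr compound exposure of HepG2, 1500 cells/well, 37 °C. AC50 by Hill equation; 0% set by DMSO, 100% inhibition by 100 uM tamoxifen.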
Potency means the concentration at half of the fitted maximal effect.

For `O=C(O)COc1ccc(Cl)cc1Cl`, which Potency is on record?
Its Potency is > 92 µM.

Which Potency does the source give for `ClC1=C(Cl)C2(Cl)C3C4C=CC(C4)C3C1(Cl)C2(Cl)Cl` (centres undefined) here?
Its Potency is > 92 µM.

Which Potency does the source give for `O=S1OCC2C(CO1)C1(Cl)C(Cl)=C(Cl)C2(Cl)C1(Cl)Cl` (centres undefined) here?
Its Potency is > 92 µM.

With `c1ccc(N=Nc2ccccc2)cc1` as the molecule, how does the Potency read?
Its Potency is > 92 µM.

For `CNC(=O)O/N=C/C(C)(C)SC`, which Potency is on record?
Its Potency is > 92 µM.

With `CCNc1nc(Cl)nc(NC(C)C)n1` as the molecule, how does the Potency read?
The Potency was > 92 µM.

Which Potency does the source give for `C=CCc1ccc(OC)cc1` here?
The Potency was > 92 µM.

For `ClC1=C(Cl)C2(Cl)C3C(Cl)C=CC3C1(Cl)C2(Cl)Cl` (centres undefined), which Potency is on record?
Its Potency is > 92 µM.

Which Potency does the source give for `ClC1=C(Cl)C2(Cl)C3C4CC(C5OC45)C3C1(Cl)C2(Cl)Cl` (centres undefined) here?
Its Potency is > 92 µM.

Which Potency does the source give for `ClC(Cl)=C(c1ccc(Cl)cc1)c1ccc(Cl)cc1` here?
The Potency was > 92 µM.

For `CCc1cccc(CC)c1N(COC)C(=O)CCl`, which Potency is on record?
The Potency was > 92 µM.

With `C/C=C/c1ccc2c(c1)OCO2` as the molecule, how does the Potency read?
The Potency was > 92 µM.

Which Potency does the source give for `C=CCc1ccc2c(c1)OCO2` here?
The Potency was > 92 µM.

Which Potency does the source give for `COP(=S)(OC)Oc1ccc([N+](=O)[O-])cc1` here?
Its Potency is > 92 µM.
